Measurements taken from PubChem BioAssay AID720532 (National Center for Advancing Translational Sciences (NCATS), 2013).
Values joined by “and” are separate entries in the source; they are usually repeats but may differ in a detail not shown here. Identical values can stand only once. The campaign covered roughly 18,000 compounds. About 1,200 (6.7%) were called active. About 16% were inconclusive and are not listed. The entries come from a sample that favours actives as a whole. Unmarked numbers belong to inactive results. The call rests on the fitted dose curve; tested in HEK293 cells. Bridge positions count the residues as written; N and C are the ends. Peptide text beside a SMILES is read from it.

assay: qHTS for Inhibitors of binding or entry into cells for Marburg Virus; conditions: Marburg virus pseudotype entry/binding inhibition, cell-based; series mostly up to 49.2 µM; activity change, negative = inhibition: at the top concentration
On the % scale 0 is the no-effect control and ±100 the full control effect; potency means the concentration at half of the fitted maximal effect.

| SMILES | activity change, negative = inhibition | Potency |
| --- | --- | --- |
| CC(C)CNc1cccc2c1S(=O)(=O)N[C@H](CC(C)C)CO2 | 21.9% | – |
| COCC(=O)Nc1cc(C(=O)N2CCCC(c3ccccc3)CC2)c2c(c1)nc(-c1ccncc1)n2C (stereo not given) | 10.9% | – |
| C=C(C(C)=O)C(O)c1ccc([N+](=O)[O-])cc1 (stereo not given) | -9.42% | – |
| CCCNC(=O)CC1OC(C2CCCCC2)Cc2ccccc21 (stereo not given) | -26.1% [at 8.59 µM] | – |
| COCCNc1ncnc2ccc(-c3ccccc3CN(C)C)cc12 | -4.66% | – |
| COc1cccc([C@@H]2Oc3ccc(OC)cc3C(=O)[C@@H]2OC(=O)Nc2cc(OC)c(OC)c(OC)c2)c1 | 12.9% [at 8.59 µM] | – |
| COC(=O)[C@@H]1CC2=CC(=O)CC[C@]2(C)[C@@]23O[C@@H]2C[C@@]2(C)[C@@H](CC[C@@]24CCC(=O)O4)[C@H]13 | -2.79% | – |
| C=C/C1=C/Cc2ccccc2[C@H](C[N+](=O)[O-])C(C(=O)OC)(C(=O)OC)C1 | -15.8% | – |
| CC[N+](C)(CC)CCC[n+]1c(-c2ccccc2)c2cc(N)ccc2c2ccc(N)cc21 | – | 7.08 µM (active) and 2.82 µM (active) |
| O=C1CCC[C@@H]2CC(N3CCCCC3)C[C@@H]3CCN1[C@H]23 (stereo not given in full) | -18.6% | – |
| CCOC(=O)CCN1C(=O)[C@@H]2[C@H]3[C@H](O)[C@H](O)CC(=NOCC(C)C)[C@@H]3CC[C@H]2C1=O | -10.9% [at 8.59 µM] | – |
| COc1ccc(-c2nc3c(c4c2C[C@H](c2ccccc2)OC4)CN(C(=O)C2CC2)CC3)c(C)c1 | -29.5% [at 8.59 µM] and -8.72% [at 8.59 µM] | – |
| CC1=C(/C=C/C(C)=C/C=C/C(C)=C/C=C/C=C(C)/C=C/C=C(C)/C=C/C(=O)[C@]2(C)C[C@@H](O)CC2(C)C)C(C)(C)C[C@H](O)C1 | 10.2% | – |
| CC(C)(O)CCC(O)[C@@](C)(O)C1CC[C@]2(O)C3=CC(=O)C4CC(O)C(O)C[C@]4(C)C3CC[C@]12C (stereo not given in full) | 7.71% | – |
| C[C@@H]1C(c2ccccc2)=Cc2[nH]c(=O)[nH]c2C[C@@H]1C(=O)N1CCCC1 | 7.81% [at 8.59 µM] | – |
| Cc1cc(N(C)C)nc(Cl)n1 | 9.23% | – |
| CCCCC/C=C\C/C=C\CCCCCCCCCC(N)=O | inactive | – |
| COc1ccc2[nH]cc(CCNc3nc(-c4cccc(NS(C)(=O)=O)c4)nc4ccccc34)c2c1 | -18.6% | – |
| COC1CC(OC2CC[C@@]3(C=O)C4CC[C@]5(C)C(C6=CC(=O)OC6)CC[C@@]5(O)C4CC[C@]3(O)C2)OC(C)C1O (stereo not given in full) | – | 0.251 µM (active) |
| O=C(O)C[C@@H]1NC(=O)[C@H](Cc2ccccc2)NC1=O | 2.12% | – |

| SMILES | activity change, negative = inhibition | Potency |
| --- | --- | --- |
| O=C(C(=O)N1CCOc2ccc(CN3CCN(Cc4ccccn4)CC3)cc2C1)c1ccccc1 | -10.7% | – |
| COC(=O)C1=C(C(=O)OC)[C@@H]2N(C)c3ccccc3[C@@]23C[C@@H](C(=O)OC)N(C(=O)c2ccco2)C3=N1 | 74% [at 8.59 µM] | – |
| C#C[C@]1(O)CC[C@H]2[C@@H]3CCC4=C/C(=N/O)CC[C@@H]4[C@H]3CC[C@@]21CC | 23.7% | – |
| COc1cc2c(c(OC)c1OC)CC(C)=C(C)CC2NC(=O)C(F)(F)F (stereo not given) | -9.07% [at 8.59 µM] | – |
| C[C@@H](O)[C@@H]1NC(=O)[C@H](CCCCN)NC(=O)[C@H](Cc2c[nH]c3ccccc23)NC(=O)[C@H](Cc2ccccc2)NC(=O)[C@H](Cc2ccccc2)NC(=O)[C@H](CC(N)=O)NC(=O)[C@H](CCCCN)NC(=O)[C@@H](NC(=O)[C@@H]2CCCN2)CSSC[C@@H](C(=O)N[C@@H](CCCCN)C(=O)O)NC(=O)[C@H](CO)NC(=O)[C@H](CO)NC(=O)[C@H](Cc2ccccc2)NC1=O (H-PCKNFFWKTFSSCK-OH; disulfide 2-13) | 9.81% | – |
| O=C1OCCN1C(=O)[C@H]1[C@H](c2ccccc2)C(c2ccc(F)cc2)=NN1c1ccccc1 | -2.52% | – |
| COc1ccc([C@]23Cc4cc(OC)c(OC)cc4[C@H](O2)c2c(cc(C)oc2=O)O3)cc1 | 8.88% [at 8.59 µM] | – |
| C[C@H]1[C@H](c2ccccc2)Oc2cc(Br)ccc2S(=O)(=O)N1Cc1cccc(F)c1 | -22.6% | – |
| Oc1c(Cl)cc(Cl)c(Cl)c1Cc1c(O)c(Cl)cc(Cl)c1Cl | – | 15.8 µM (active) |
| COc1ccccc1CNc1ncnc2ccc(-c3c(C)noc3C)cc12 | 8.89% | – |
| C[C@@H]1C(c2ccc(F)cc2)=NN(c2ccc(Br)cc2)[C@H]1C(=O)N1CCOC1=O | -15% | – |
| Cc1ccc(-c2ccc(CN3C(C(C)C)C(=O)N(Cc4cn(CCC5OCCCO5)nn4)CCS3(=O)=O)cc2)cc1 (stereo not given) | -27.2% | – |
| COc1ccc([C@@H](NC(=O)C(F)(F)F)C2CCCC=C2c2ccccc2)cc1OC (stereo not given in full) | 2.89% [at 8.59 µM] | – |
| COc1cc2c(cc1OC)[C@@H]1O[C@](CCCCN3C(=O)c4ccccc4C3=O)(C2)Oc2c1c(=O)oc1ccc(F)cc21 | 2.42% [at 8.59 µM] | – |
| C=CCOC(=O)C(=C)C | inactive | – |
| Cc1ccc(NC(=O)O[C@@H]2C(=O)c3cc(Br)ccc3O[C@H]2c2ccc3c(c2)OCO3)cc1Br | 6.25% | – |
| CCCC[C@]12Cc3cc(C#N)ccc3[C@H](O1)c1c(cc(-c3ccccc3)oc1=O)O2 | 9.58% [at 8.59 µM] | – |
| COC(=O)CC1c2ccccc2C(Cc2ccc(OC)cc2)=C(C)N1C(=O)OC (stereo not given) | 0.314% [at 8.59 µM] and -19% [at 8.59 µM] | – |
| Fc1ccc(Cl)cc1-c1nc(Nc2ccncc2)c2nccnc2n1 | -20.9% | – |
| C=CCN1C(=O)N(Cc2ccccc2)c2ccccc2S1(=O)=O | 11% | – |
